The text below walks through data of PubChem BioAssay (NCI).

Molecules are shown by their SMILES. This is part of a sample that, as a whole, favours compounds with a hit. Of some 83,000 tested, about 20% had one in any assay.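 Activity criterion: percent growth below 10, measured after cells in 96-well plates were exposed to a single compound concentration for 48 hours.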 A number with no mark means an inactive call. The source made the active and inactive calls.

One assay relates to LOX IMVI melanoma. In words: NCI-60 one-dose screen, 48 h (100 = growth as untreated, 0 = no growth, -100 = all killed). Particulars: 10 µM.
On to `COc1cc2nc(SCc3ccccc3)n(-c3ccc(Cl)cc3)c(=O)c2cc1OC`, for which the growth was -100% (active). Regarding `Cc1cccc(-c2nc(Nc3cccc(S(N)(=O)=O)c3)c3ccccc3n2)c1`, the growth was 7.14% (active). For `COc1ccc2[nH]cc(-c3nnc(N)nc3-c3cn(C)c4ncc(Br)cc34)c2c1`, the growth was 71.9%. As for `CCN(CC)c1ccc(/C=N/Nc2nc(-c3ccc(C)cc3)cs2)c(O)c1`, the growth is 88.2%. Regarding `N/C(=N\c1nc2ccccc2s1)NC(=O)Nc1ccccc1Br`, the growth is -75.7% (active).

In a further assay the test system is SK-MEL-28 melanoma. The assay is described as above. The conditions noted are these: 10 µM unless noted.
Take `Cc1ccc(S(=O)(=O)c2nc(S(=O)(=O)c3ccc(C)cc3)c(Cl)s2)cc1`: the growth is 29.4%. On to `CCCCSc1nc(Nc2ccc(C(C)=O)cc2)c(C#N)c(-c2ccc(OC)cc2)n1`, for which the growth is 91%.

On to `CCOC(=O)C1=C(N)N(c2ccccc2)C2=C(C(=O)CC(C)(C)C2)C1c1ccc([N+](=O)[O-])cc1` (stereo not drawn), for which the growth is 105%. `Cc1cccc(Nc2nc3ccccc3nc2/C=C/c2ccc(F)cc2)c1`: the growth was 101%. On to `Cc1cccc(NC(=O)CN2CCN(c3ncnc4c3cnn4-c3ccccc3)CC2)c1`, for which the growth is 90.1%. In the case of `Cn1cc(-c2cc3nc(-c4c[nH]c5ccc(Br)cc45)cc(N)n3n2)c2ccccc21`, the growth is -96.6% (active). Still for that read-out and setting: as for `C#CCOc1ccc(/C=N/Nc2nc(-c3cc4cc(OC)ccc4oc3=O)cs2)cc1OC`, the figure is 18.9%; as for `CC1(C)CC[C@]2(C(=O)O)CC[C@]3(C)C(=CCC4[C@@]5(C)C[C@@H](O)[C@@H]6OC(c7ccc(F)cc7)OC[C@@]6(C)C5CC[C@]43C)C2C1` (stereo partly drawn), 53.9%. In the case of `O=C(NN1C(=O)/C(=C/C=C/c2ccc([N+](=O)[O-])o2)SC1=S)c1cccc(O)c1`, the growth was -100% (active).

On to `Cc1ccc(C(=O)NN2C(=O)/C(=C/C=C/c3ccc([N+](=O)[O-])o3)SC2=S)cc1`, for which the growth is -94.3% (active). Still for that read-out and setting: as for `N/C(=N\c1nc2ccccc2s1)NC(=O)Nc1c(Cl)cccc1Cl`, the figure is 50.6%; as for `O=C(CN1C(=O)/C(=C/c2ccccc2Cl)SC1=S)N1CCOCC1`, 98.8%; as for `CN(C)c1nc(NCCNS(=O)(=O)c2ccc(C3=Nc4c(N)nc(N)nc4NC(c4ccc(C(F)(F)F)cc4)C3)cc2)nc(Nc2ccc(F)cc2)n1` (stereo not drawn), 14%. As for `O=C(CSc1nc2ccccc2c(=O)[nH]1)NCCN1CCCCC1`, the growth is 98.7%. The same measure, in the same setting: in the case of `Cn1cc(-c2nnc(N)nc2-c2c[nH]c3ccc(Br)cc23)c2cc(Br)cnc21` it was 43.6%; in that of `O=C(O)Cn1c(O)c(/C=C2/C=c3cc4c(cc3=NC2=O)OCCO4)sc1=S`, 116%. Same read-out and setting: in the case of `N/C(=N\c1nc2ccccc2s1)NC(=O)Nc1ccc(Cl)cc1Cl` it was -33.2% (active). Turning to `Cc1ccc(-c2nc(C#N)c(S(=O)(=O)N3CCN(S(=O)(=O)c4ccccc4)CC3)o2)cc1`, the growth was 18.9%. Regarding `COc1cccc(-c2nc(Nc3ccc(S(N)(=O)=O)cc3)c3ccccc3n2)c1`, the growth was 47.3%.

For `COc1ccc(/C=C/c2nc3ccccc3n3c(-c4ccc(Cl)cc4)nnc23)cc1`, the growth is 104%. For `CNS(=O)(=O)c1ccc(Nc2ccc(C(F)(F)F)cc2)c(-c2cn(C)cn2)c1`, the growth is 74.8%.

With `CCS(=O)(=O)N1CCCC(C(=O)Nc2nc3ccc(NC(=O)c4ccc(F)c(OC)c4F)cc3s2)C1` (stereo not drawn), the growth is 78.6%. Consider `C#CCOc1cc(N(CC)CC)ccc1C(C(=O)NC(C)(C)C)N(C(=O)C1CCc2cc(F)ccc2O1)c1cc(C)cc(C)c1` (stereo not drawn), for which the growth is 62.9%. Same read-out and setting: in the case of `C#CCOc1ccc(/C=N/Nc2nc(-c3ccc(Cl)cc3)cs2)cc1OC` it was 79.5%.

Turning to `O=C(COc1ccc2c(c1)CCCC(=O)N2)NCc1ccccc1`, the growth is 90.4%. Regarding `CN(C)c1nc(NCCNS(=O)(=O)c2ccc(C3=Nc4c(N)nc(N)nc4NC(c4ccccc4)C3)cc2)nc(Nc2ccc(F)cc2)n1` (stereo not drawn), the growth was 60.2%. For `CC1(C)CC[C@]2(C(=O)O)CC[C@]3(C)C(=CCC4[C@@]5(C)C[C@@H](O)[C@@H]6OC(c7ccccc7F)OC[C@@]6(C)C5CC[C@]43C)C2C1` (stereo partly drawn), the growth is 19.7%. In the case of `Cc1cccc(-c2nc(Nc3ccc(C)c(S(N)(=O)=O)c3)c3ccccc3n2)c1`, the growth is 38.9%. As for `COC(=O)C[C@](O)(CCCC(C)(C)O)C(=O)O[C@H]1C(OC)=C[C@@]23CCCN2CCc2cc4c(cc2[C@@H]13)OCO4`, the growth is -35.4% (active). Consider `Cn1cc(-c2cc(N)n3nc(-c4cn(C)c5ccccc45)cc3n2)c2cc(Cl)ccc21`, for which the growth was -86.7% (active). As to `CC1(C)CC[C@]2(C(=O)O)CC[C@]3(C)C(=CCC4[C@@]5(C)C[C@@H](O)[C@@H]6OC(c7ccco7)OC[C@@]6(C)C5CC[C@]43C)C2C1` (stereo partly drawn), the growth was 24.9%. The same measure, in the same setting: as for `Cn1cc(-c2cc3nc(-c4c[nH]c5ccc(Cl)cc45)cc(N)n3n2)c2ccccc21`, the figure is -97.4% (active); as for `COc1ccc(Cc2nn(CC(=O)N/N=C/c3ccc(F)cc3)c(=O)c3c(C)noc23)cc1`, 35.9%.

On to `COc1cc2nc(SCc3ccccc3)n(-c3ccc(Cl)cc3)c(=O)c2cc1OC`, for which the growth is 21.6%.

As to `Cc1cccc(-c2nc(Nc3cccc(S(N)(=O)=O)c3)c3ccccc3n2)c1`, the growth was 57.7%.

`COc1ccc2[nH]cc(-c3nnc(N)nc3-c3cn(C)c4ncc(Br)cc34)c2c1`: the growth was 54%. For the compound `CCN(CC)c1ccc(/C=N/Nc2nc(-c3ccc(C)cc3)cs2)c(O)c1`, the growth was 95%.

For `N/C(=N\c1nc2ccccc2s1)NC(=O)Nc1ccccc1Br`, the growth was 28.5%.
